Here are results for 92 molecules from PubChem BioAssay AID504634 (The Scripps Research Institute Molecular Screening Center, 2011).

Each structure is given as a SMILES string. In all, about 340,000 compounds went through this assay and about 280 (0.082%) were called active. Shown is part of a subset that was picked to be rich in actives. Unmarked numbers belong to inactive results. Cut-off read from the data, not from the text of the source: active = inhibition mostly above about 23% (no sharp cut-off); inactive = mostly below about 18%.

Chain of 5-hydroxytryptamine receptor 5A (Homo sapiens) (P47898 whole entry, looked up): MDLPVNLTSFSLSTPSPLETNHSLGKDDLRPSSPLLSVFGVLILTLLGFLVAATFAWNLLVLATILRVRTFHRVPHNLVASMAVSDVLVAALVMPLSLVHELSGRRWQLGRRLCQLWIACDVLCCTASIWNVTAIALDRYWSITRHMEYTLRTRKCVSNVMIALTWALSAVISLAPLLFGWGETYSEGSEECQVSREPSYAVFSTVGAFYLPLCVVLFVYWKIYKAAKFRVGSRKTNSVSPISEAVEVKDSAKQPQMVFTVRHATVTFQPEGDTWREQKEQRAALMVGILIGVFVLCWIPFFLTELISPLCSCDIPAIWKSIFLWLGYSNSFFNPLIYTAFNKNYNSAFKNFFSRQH

This test addresses 5-hydroxytryptamine receptor 5A (Homo sapiens) (UniProt P47898). Description: HTR5A inverse agonists in luminescence cell assay, primary screen, counter-screen for OPRM1-OPRD1 heterodimer inverse agonist project, full-deck HTS (AID 504634).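 Note: 0% = cells with DMSO and 100% = no-cell wells with DMSO.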 The following applies: HTR5A cell line, inverse agonism, at 9.3 µM, stronger effect = higher value. Background: The purpose of a counterscreen is to sort out artefacts and off-target activity.
What is called inhibition is the relative decrease from the control value, in per cent. For `Cc1cccc(NC(=O)N2CCCCCC2)c1C`, the inhibition was -15.6%.
As to `CN(C)c1ccc(/C=C/C(=O)c2ccc(C(C)(C)C)cc2)cc1[N+](=O)[O-]`, the inhibition was -5.83%.
Take `CCc1ccc(OCC(=O)N(Cc2ccccc2)C2CCS(=O)(=O)C2)cc1` (configuration not stated): the inhibition is 9.5%.
Take `Cc1cc(C)n(-c2ccc(Cl)c(C(=O)O)n2)n1`: the inhibition was 39.8% (active).
In the case of `CCCC(=O)N1CCN(c2nnc(-c3ccc(C)cc3)c3ccccc23)CC1`, the inhibition was -8.96%.
Under `COc1cc(NC(=O)c2ccc(CNc3c(N4CCCC4)c(=O)c3=O)cc2)cc(OC)c1OC` stands -11.7%; under `CCCCN1CC(COc2ccccc2)Oc2cccc(F)c2S1(=O)=O` (configuration not stated), -4.35%.
Under `CCOc1ccc(S(=O)(=O)Nc2cccc(C(=O)NCC3(N4CCCCC4)CCCCC3)c2)cc1` stands -7.44%; under `CS(=O)(=O)N(CC(=O)Nc1ccc(F)cc1F)c1cccc([N+](=O)[O-])c1`, 14.4%; under `CCOC(=O)c1cn(CC)c2cc(F)c(F)cc2c1=O`, -4.15%.
Under `C=CCNC(=O)C1CC=CCC1C(=O)O` (configuration not stated) stands 19.4%; under `Cc1ccc(OCCC(=O)Nc2ccc(S(=O)(=O)Nc3nccs3)cc2)cc1`, -6.52%.
For `N#CC1(C#N)C(C(=O)C23CC4CC(CC(C4)C2)C3)C12CCOCC2` (configuration not stated), the inhibition was 20.3%.
As for `CN1CCN(C2=NCCO2)CC1`, the figure is 13.4%.
Under `CC(C)COc1ccc(C(=O)NNC(=O)CCC(=O)c2cccs2)cc1` stands 8.1%; under `Cc1noc(C)c1-c1nc(CSc2ccc(Cl)cc2)no1`, -15%.
Under `CN(CCO)S(=O)(=O)c1ccc2c(c1)C(=O)c1cc(S(=O)(=O)N(C)CCO)ccc1-2` stands -0.05%; under `CSCCC(NC(=O)COc1ccccc1)C(=O)OCC(=O)c1cc2ccccc2o1` (configuration not stated), 33.3% (active).
`COC(=O)C1CCCCN1C(=O)c1ccc(OC2CCN(C(C)=O)CC2)c(OC)c1` (configuration not stated): the inhibition was -12.2%.
Under `COc1cc(C)nc(N2CCCC(C(=O)NCC(C)C)C2)n1` (configuration not stated) stands -13.9%.
Turning to `Cc1ccc(C(=O)OCC(=O)N2CC(C)CC(C)C2)cc1S(=O)(=O)N1CCCCC1` (configuration not stated), the inhibition was 11%.
On to `O=C1c2ccccc2[C@@H]2C[C@@H](O)[C@H](Nc3ccccc3Cl)CCN12`, for which the inhibition is -0.71%.
Under `O=C(CCCOc1ccccc1)NNC(=O)c1ccc(Cl)cc1` stands -22.2%.
Consider `Cc1cc(C)cc(NC(=O)CSCc2cnn(-c3ccccc3)c2-n2cccc2)c1`, for which the inhibition was 3.55%.
As for `Cn1cnc(C(F)(F)F)c1-c1ccc([N+](=O)[O-])cc1`, the figure is 8.1%; as for `Cc1noc(C)c1COc1ccc(C(=O)NCCOc2ccccc2)cc1`, -0.9%.
Under `CCCCNC(=O)C1CCC(=O)N1CCc1ccccc1` (configuration not stated) stands 4.38%.
As for `Cc1cccc(C(=O)OC(C)CN2CCCC2)c1` (configuration not stated), the figure is -16.4%.
In the case of `COC(=O)N1CN(C(=O)OC)CN(C(=O)OC)C1`, the inhibition was -11.4%.
Under `CC(C)CCN1CCN(C/C=C/c2ccco2)CC1CCO` (configuration not stated) stands -0.83%; under `CCCCCCCC1(C)NC(=O)N(CC(=O)Nc2cc(C)on2)C1=O` (configuration not stated), -14.9%; under `CCC1CCCCN1CCCNC(=O)c1cc2c(Cl)nc3ccccc3c2s1` (configuration not stated), 5.42%.
On to `CC(=O)c1ccc(N2CCN(C(=O)c3ccc(Cl)c(S(=O)(=O)NC4CC4)c3)CC2)c(F)c1`, for which the inhibition is -4.11%.
Under `Cc1cc(C(=O)COc2ccccc2[N+](=O)[O-])c(C)n1-c1cccc(S(=O)(=O)N2CCOCC2)c1` stands -23.2%; under `O=P(O)(CP(=O)(c1ccccc1)c1ccccc1)c1ccccc1`, 4.79%.
As for `COc1cccc(NC(=O)COC(=O)CCOc2ccccc2OC)c1`, the figure is -27.4%; as for `O=C(CSc1nnc2ccc(-c3ccncc3)nn12)N1CCCCC1`, -11.3%.
For the molecule `COc1ccccc1CN(C)C(=O)C1(c2ccc(Cl)cc2)CC1`, the inhibition is 21.3%.
For the molecule `O=c1o[nH]c(-c2ccccc2)c1N=Nc1c(F)cccc1Cl`, the inhibition is -12.2%.
As for `Cc1nnc(SCC(=O)N(C(C)C)C(C)C)nc1C`, the figure is 7.98%; as for `C=CCn1c(SCC(=O)NC(=O)Cc2ccccc2)nc2ccccc2c1=O`, 4.86%; as for `CCOC(=O)NC(=O)C(=CNc1cccc(OC)c1)C(=O)NC(=O)OCC`, 34% (active).
As for `COc1cc(C(=S)N2CCOCC2)cc(OC)c1OC(=O)c1cc([N+](=O)[O-])c(C)c([N+](=O)[O-])c1`, the figure is -9.45%; as for `CC(OC(=O)c1ccccc1NCCO)C(=O)Nc1ccnn1C(C)C` (configuration not stated), -11.8%; as for `Cc1cc(NC(=O)CSC2=NS(=O)(=O)c3cc(Cl)ccc3N2)no1`, 6.86%.
Under `CCOc1ccc(NC(=O)CC(Cc2ccc(Cl)cc2)C(=O)O)cc1` (configuration not stated) stands 11.4%; under `CCOc1ncccc1C(=O)N(CC)CC(=O)Nc1ccc(NC(C)=O)cc1`, -12.8%; under `CC(=O)N1CCN(c2ccc(NCc3ccc(C(C)C)cc3)cc2)CC1`, -28.6%.
`CCC1Nc2ncnc(N3CCN(c4ccccc4)CC3)c2N(Cc2ccc(Cl)cc2)C1=O` (configuration not stated): the inhibition is 72% (active).
Under `CC1(C)CC(=O)C(C2c3ccccc3S(=O)(=O)c3ccccc32)C(=O)C1` stands -6.15%; under `COc1ccc2oc(C(=O)N(CC(C)C)C3CCS(=O)(=O)C3)c(C)c2c1` (configuration not stated), 5.04%.
As for `CN(CCc1ccccc1)C(=O)c1cccc(NC(=O)Cc2ccc([N+](=O)[O-])cc2)c1`, the figure is -40.2%; as for `CCSc1nc2sc3c(c2c(=O)n1-c1ccc(C)cc1)CCN(C)C3`, -7.48%; as for `CC[C@H](C)[C@@H](C(=O)N1CCNCC1)n1cc([C@@H](N)Cc2ccc(O)cc2)nn1`, -7.48%.
As for `CC1CCCN(c2ccc(C(=O)NCCc3ccccc3)cn2)C1` (configuration not stated), the figure is -15.3%; as for `Cc1cc(C)nc(SC(C)C(=O)N/N=C/c2cccs2)n1` (configuration not stated), 9.06%; as for `COC(=O)c1ccc(NC(=S)NN2CCOCC2)cc1`, 13.4%.
With `COc1cc(C(=O)NNC(=O)CN2C(=O)NC3(CCCC3)C2=O)cc(OC)c1OC`, the inhibition was 5.64%.
On to `CCOc1ccc(CCNC(=O)CN2C(=O)NC3(CCc4ccccc43)C2=O)cc1OCC` (configuration not stated), for which the inhibition was 16.7%.
In the case of `CC(C)(C)n1nnnc1C(c1ccccc1F)N1CCN(C(=O)c2ccco2)CC1` (configuration not stated), the inhibition is -20.1%.
As for `O=c1nc(NO)ccn1C1CCCO1` (configuration not stated), the figure is 1.3%; as for `COc1ccc(C#Cc2c(-c3ccc(OC)cc3)oc3ccc(-c4ccc5c(c4)OCO5)cc23)cc1`, 5.51%.
As for `O=S(=O)(NC1CCCCC1N1CCC(O)CC1)c1ccc(Cl)cc1` (configuration not stated), the figure is -6.29%; as for `COc1ccc(-c2nnc(SC(C)C(=O)NC3CC3)o2)cc1` (configuration not stated), 24.2% (active).
`Cc1c(-c2ccccc2)cn2c1-c1ccc(C)n1CC2`: the inhibition was -5.32%.
Under `CC(=O)CCS(=O)(=O)c1ccc(C)c(C)c1` stands 6.1%.
As for `CCOc1ccc(C(=O)NC(=S)Nc2ccc(N3CCOCC3)c(Cl)c2)cc1[N+](=O)[O-]`, the figure is 30.9%; as for `CC1(c2ccc3ccccc3c2)NC(=O)N(CC(N)=O)C1=O` (configuration not stated), 1.06%.
Consider `Nc1scc(-c2ccncc2)c1Cl`, for which the inhibition was 4.78%.
Consider `CC[C@]1(C(=O)OC)[C@H]2C(=O)N(Cc3ccccc3)C(=O)[C@H]2[C@H]2CN=C(SCc3ccc(Cl)cc3)N21`, for which the inhibition is 4.46%.
Under `COCCn1c(SCC(=O)Nc2cc(Cl)ccc2OC)nc2c(c1=O)SC(C)C2` (configuration not stated) stands -31.9%; under `COc1cc(C(=S)N2CCOCC2)cc(OC)c1OC(=O)c1ccc([N+](=O)[O-])cc1[N+](=O)[O-]`, -0.97%; under `O=C(Nc1ccc(Cl)c(Cl)c1)N1CC=C(c2ccccc2)CC1`, 13.3%.
Under `Cc1ccc(S(=O)(=O)NCC(C)NS(C)(=O)=O)cc1` (configuration not stated) stands -0.41%; under `CC(C)CCNC(=O)C(C)N(C(=O)Cn1nnc(-c2ccc(F)cc2)n1)C1CCCC1` (configuration not stated), -27.5%.
As for `CC(=O)c1ccc(Oc2cc(C)nc(-n3nc(C)cc3C)n2)cc1`, the inhibition is 6.21%.
Consider `O=C(COc1ccccc1F)NNC(=O)c1ccc(N2CCCCC2)c([N+](=O)[O-])c1`, for which the inhibition was 7.26%.
Under `CCc1nc2ccccc2n(CCOCCOCCn2c(=O)c(CC)nc3ccccc32)c1=O` stands -0.84%; under `CSCCC(NC(=O)COc1ccccc1)C(=O)OCCOc1ccc(Br)cc1` (configuration not stated), -4.54%; under `Nc1nonc1-n1nnc(C(=O)N/N=C/c2cc(Br)ccc2O)c1CSC1=NCCS1`, -4.39%.
As for `O=C(NCCC1CCCCN1S(=O)(=O)c1ccccc1)C(=O)NCC1CCCO1` (configuration not stated), the figure is -11.3%.
Under `Cc1nn(CCCC(=O)NCc2ccccc2Cl)c(=O)c2nccn12` stands -28.5%.
As to `COc1ccc(S(=O)(=O)N2CCSCC2)cc1`, the inhibition is 16.4%.
As for `O=C(Nc1ccc(Br)c2cccnc12)c1ccc(Cn2cc([N+](=O)[O-])cn2)o1`, the figure is -5.7%.
Regarding `O=C(NCc1ccc(F)cc1)C1CCC(CNc2c(N3CCOCC3)c(=O)c2=O)CC1` (configuration not stated), the inhibition is 4.62%.
Take `O=C(O)c1ccc(NS(=O)(=O)c2cccc3nsnc23)cc1`: the inhibition is -11.7%.
Under `Cc1ccc2cc(CN(c3ccc(C)c(C)c3)S(C)(=O)=O)c(=O)[nH]c2c1` stands -3.96%.
`COc1ccc(S(=O)(=O)N2CCOC2CNC(=O)C(=O)NCc2ccc(F)cc2)cc1` (configuration not stated): the inhibition was 7.37%.
Under `Cc1cc(C)c(S(=O)(=O)N2CCCC2CNC(=O)c2ccc3c(c2)OCO3)c(C)c1` (configuration not stated) stands 1.64%.
As for `COc1ccc(N2CC(C)Cn3c2nc2c3c(=O)n(Cc3ccccc3F)c(=O)n2C)c(OC)c1` (configuration not stated), the figure is 6.23%.
Consider `CN(C(=O)CSc1nnc(Nc2ccccc2)s1)C1CCS(=O)(=O)C1` (configuration not stated), for which the inhibition was 16.5%.
Under `COc1ccc(CNC(=O)C(c2ccc(O)cc2)N(Cc2ccco2)C(=O)c2snc(C(N)=O)c2N)cc1` (configuration not stated) stands 3.12%.
